Among all 2,100 compounds or so, about 770 (37%) were called active. The list shows a part of the results. Values without a mark were called inactive.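 Rule for the calls: active = by-eye trace score of 1 for enhancers or -1 for inhibitors, so actives lie on both sides (some results past the limit were not filed as active); inactive = score 0, or 3 fluorescent, or 4 baseline rise.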

For this assay, the target named is G protein-activated inward rectifier potassium channel 2 (Homo sapiens) + G protein-activated inward rectifier potassium channel 1 (Homo sapiens) (UniProt P48051+P48549). Put plainly: GIRK1/2 thallium flux modulators, retest, confirmation, cell-based, HEK293 rmGlu8/hGIRK1/2, FluoZin-2 (AID 623911). Conditions: HEK293 rmGlu8/hGIRK1/2, thallium flux FluoZin-2; actives lie on both sides; glutamate co-added at its EC20 level.
G protein-activated inward rectifier potassium channel 2 (Homo sapiens) + G protein-activated inward rectifier potassium channel 1 (Homo sapiens), sequence (P48051 whole entry, looked up): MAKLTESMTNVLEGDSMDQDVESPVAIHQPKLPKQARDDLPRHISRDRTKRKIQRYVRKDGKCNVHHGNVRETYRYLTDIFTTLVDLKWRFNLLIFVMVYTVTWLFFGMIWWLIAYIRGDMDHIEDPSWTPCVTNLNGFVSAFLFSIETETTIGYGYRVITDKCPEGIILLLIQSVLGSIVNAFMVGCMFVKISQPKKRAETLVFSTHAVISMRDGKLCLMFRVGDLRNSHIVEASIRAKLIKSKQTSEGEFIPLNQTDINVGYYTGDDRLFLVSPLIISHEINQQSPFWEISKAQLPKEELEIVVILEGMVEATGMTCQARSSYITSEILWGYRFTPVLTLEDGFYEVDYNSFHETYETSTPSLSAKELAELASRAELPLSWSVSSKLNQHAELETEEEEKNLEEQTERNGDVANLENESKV
G protein-activated inward rectifier potassium channel 2 (Homo sapiens) + G protein-activated inward rectifier potassium channel 1 (Homo sapiens), sequence (P48549 whole entry, looked up): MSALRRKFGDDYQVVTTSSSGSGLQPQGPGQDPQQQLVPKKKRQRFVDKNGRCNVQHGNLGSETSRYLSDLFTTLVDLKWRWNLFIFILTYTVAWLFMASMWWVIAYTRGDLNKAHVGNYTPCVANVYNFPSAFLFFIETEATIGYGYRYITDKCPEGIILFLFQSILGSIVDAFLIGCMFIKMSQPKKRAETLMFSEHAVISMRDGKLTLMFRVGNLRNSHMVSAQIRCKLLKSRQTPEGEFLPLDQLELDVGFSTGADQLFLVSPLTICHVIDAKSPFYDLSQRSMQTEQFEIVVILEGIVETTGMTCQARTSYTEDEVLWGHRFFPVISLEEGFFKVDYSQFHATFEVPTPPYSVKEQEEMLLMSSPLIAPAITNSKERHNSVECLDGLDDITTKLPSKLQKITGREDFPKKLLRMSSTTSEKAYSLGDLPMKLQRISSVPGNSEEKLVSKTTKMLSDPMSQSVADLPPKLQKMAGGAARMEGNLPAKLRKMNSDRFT
`CC(C)(C)c1ccc(CN2C3=NCCCN3c3ccccc32)cc1`: the manual score was -1 (active). With `COc1ccc(NC(=S)SC)cc1OC` the figure was 0.

Take `CCOC(=O)Cc1csc(NC(=O)Nc2ccccc2)n1`: the manual score was 1 (active).

Turning to `CCOC(=O)c1ccc(NC(=O)Nc2ccc(OC)c(OC)c2)cc1`, the manual score was 0.5. Regarding `Cc1ccc(C(=O)N/N=C/C2=Cc3ccccc3OC2C)cc1` (stereo unspecified), the manual score was 0. As for `CCOC(=O)c1c(-c2ccc(C)o2)csc1NC(=S)NC(=O)N(C)C`, the figure is 1 (active); as for `COC(=O)c1ccc2c(=O)n(C3CCCCC3)c(SCC#N)nc2c1`, 0; as for `Cc1cc(O)c(C(C[N+](=O)[O-])c2ccc(Cl)cc2Cl)c(=O)o1` (stereo unspecified), 0. With `Cc1cnc(NC(=O)CSc2nc3ccccc3c(=O)[nH]2)s1` the figure was 0. Take `Cc1cc(N2CCC(C)CC2)n2ncc(-c3ccccc3)c2n1`: the manual score is 0. Take `COC(=O)c1[nH]c2ccc(C)cc2c1NC(=O)CCN1CCN(Cc2ccc3c(c2)OCO3)CC1`: the manual score is -1 (active). With `S=C(Nc1ccc(Cl)cc1Cl)Nc1ccccc1Oc1ccccc1`, the manual score was 0. With `O=C(COc1ccccc1)NNC(=S)NC(=O)c1ccc(Cl)cc1Cl` the figure was 1 (active); with `O=C(c1ccc(Br)o1)N1CCN(c2ccc3nnc(-c4ccc(F)cc4)n3n2)CC1`, 0. With `O=C(Nc1nc(-c2cc3ccccc3oc2=O)cs1)c1ccc(Br)o1`, the manual score is 0. On to `Brc1ccccc1C1=Nn2c(nnc2-c2ccccc2)SC1`, for which the manual score is -1 (active). For the molecule `CC(C)(C)CC(=O)Nc1ccc(C(N)=O)cc1`, the manual score was 0. As for `CC(C)(C)c1ccc(C(=O)NC(=S)Nn2cnnc2)cc1`, the figure is 0; as for `CCCC(=O)Nc1ccc(NC(=O)C2CC2)cn1`, 0. For `COc1ccc(OC)c(S(=O)(=O)N(C)CC(=O)N2CCN(c3ccccc3F)CC2)c1`, the manual score is 0. As for `CSc1ccccc1NC(=O)Nc1ccccc1`, the manual score is 1 (active). `O=C(O)c1cccc(Nc2nc(N3CCOCC3)nc(N3CCOCC3)n2)c1`: the manual score is 0. Regarding `COc1ccc2cc(C(=O)Nc3ccccc3)sc(=O)c2c1OC`, the manual score is 0. As for `COc1ccc(-c2c3c(=O)n(C)c(=O)n(C)c3cn2-c2ccccc2)cc1`, the figure is 0; as for `COc1ccc2cc(Br)ccc2c1CC(=O)NC1CC(C)(C)NC(C)(C)C1`, 0.

Regarding `CC(C)(C)C(=O)/C=c1\[nH]c(=O)/c(=C\c2ccc(F)cc2)s1`, the manual score is 0. `CN(C)CCCN1C(=O)c2oc3ccccc3c(=O)c2C1c1cccs1` (stereo unspecified): the manual score is 0. Turning to `O=C1c2ccccc2C(=O)N1Nc1ccccc1`, the manual score was 0.

On to `CC(C)CCNC(=O)C(C)N(Cc1ccc(F)cc1)C(=O)c1ccc(CN2CCCCC2)o1` (stereo unspecified), for which the manual score is -1 (active). Turning to `CCOC(=O)c1c(NC(=O)CSc2nnc(-c3ccncc3)n2Cc2ccco2)sc(C(C)=O)c1C`, the manual score is -1 (active). Turning to `Cc1oc(-c2cccc(Cl)c2)nc1CN1CCCC(C(=O)NCc2ccco2)C1` (stereo unspecified), the manual score is -1 (active). In the case of `CCCCCCCC1CC(CSc2ncn[nH]2)OC1=O` (stereo unspecified), the manual score is 0. In the case of `CCNC(=S)Nc1scc(-c2ccccc2)c1C(=O)OCC`, the manual score is 1 (active). As for `CC(C)CNC(=S)NC(=O)c1ccc(F)cc1`, the manual score is 1 (active). `CCC(C(=O)OCC(=O)Nc1ccc(Cl)c(S(=O)(=O)N(C)C)c1)c1ccccc1` (stereo unspecified): the manual score is 1 (active). With `O=C(NC(=S)NCc1ccccc1)c1ccccc1F` the figure was 0.5. For the molecule `CCN(c1ccccc1)S(=O)(=O)c1ccc(NC(=S)NC(=O)c2ccc(Br)o2)cc1`, the manual score was 1 (active). With `C=C(C)CNC(=S)N/N=C(\C)c1ccc(Cl)s1`, the manual score was 1 (active).

For the molecule `Cc1ccc(NC(=O)COC(=O)CCC(=O)c2ccc(Cl)cc2)cc1S(=O)(=O)N(C)C`, the manual score is 1 (active). As for `CCOC(=O)c1c(C)n(C)c2ccc(O)c(CN3CCC(C)CC3)c12`, the manual score is -1 (active).

Turning to `COc1ccc(CNC(=O)CSCc2ccccc2Cl)cc1`, the manual score is 0.

As to `CC1CCc2nn(CC(=O)N3CCN(C(=O)c4ccco4)CC3)cc2C1` (stereo unspecified), the manual score is 0.

`C=CCOc1cccc(C2C(C(=O)c3ccc(C)o3)=C(O)C(=O)N2c2nccs2)c1` (stereo unspecified): the manual score was 3.

For `COc1ccc(-n2nnnc2SCC(=O)N2CCOCC2)cc1`, the manual score was -0.5. Turning to `Cc1ccc(-c2n[nH]c(=S)n2/N=C/c2cccs2)cc1`, the manual score was 0.5. In the case of `CCc1c(C)sc(NC(=O)CCc2ccc(OC)cc2)c1C(N)=O`, the manual score is 0. For `CCCCCCCCCn1c2c(c(=N)c3c1CCC3)CCC2`, the manual score is -1 (active). As to `CCCn1c(=N)c(C(=O)NCc2ccc3c(c2)OCO3)cc2c(=O)n3cccc(C)c3nc21`, the manual score is -1 (active). Consider `CC(C)C1Cc2c(sc3[nH]c(=S)n(Cc4ccccc4)c(=O)c23)CO1` (stereo unspecified), for which the manual score was 1 (active). With `CCCCN(CCCC)C(=O)CSc1nnc2n(C)c(=O)c3c4c(sc3n12)CCCC4` the figure was -0.5; with `O=C(NC(=S)N1CCCCC1)c1cccs1`, 1 (active); with `CC(C)C(=O)Nc1ccccc1N1CCN(C(=O)c2ccccc2)CC1`, -1 (active). For the molecule `COc1ccc(CO/N=C/c2c(C)[nH]c(=O)[nH]c2=O)cc1`, the manual score was 0.

With `CCCCN(C)CC(O)Cn1cc(/C=C/C(=O)c2cccs2)c2ccccc21` (stereo unspecified), the manual score was 3. With `COc1ccc(NC(=O)Nc2cc(C)ccc2OC)cc1`, the manual score is 1 (active). Take `O=C(NC(=S)Nc1ccc(N2CCOCC2)cc1)c1ccco1`: the manual score was 0. In the case of `O=C(Nc1nc2ccccc2s1)c1cc(-c2ccccc2)nn1-c1ccccc1`, the manual score is 0.

Regarding `COc1ccc(-c2nnc(NC(=O)c3ccc(S(=O)(=O)N4CCc5ccccc5C4)cc3)o2)cc1`, the manual score was 0. On to `Cc1ccc(-c2nnc(SCC(=O)Nc3cccc(C(=O)N4CCOCC4)c3)n2C)cc1`, for which the manual score is -0.5.

For `CCNC(=S)N/N=C1\CCCCc2ccccc21`, the manual score is 4.

As for `Cc1ccccc1NC(=S)NC(=O)CCc1ccccc1`, the manual score is 0. As to `Cc1ccc(CSc2nc3ccncc3[nH]2)cc1`, the manual score was 0.

In the case of `Cc1[nH]n2c(=O)cc(C(C)(C)C)nc2c1-c1ccccc1`, the manual score is 1 (active). `C#CCSc1nnc(-c2cccc3ccccc23)o1`: the manual score was 0.

For the molecule `Clc1ccc(Cc2ccc(SCc3ccccc3)nn2)c(Cl)c1`, the manual score is 0. As for `Cc1cccc(NC(=S)NC(=O)c2ccco2)n1`, the manual score is 1 (active). `CCc1ccc(Nc2nc3ccccc3c(=O)s2)cc1`: the manual score is 1 (active).

Take `O=C1C(Cl)=C(N2CCOCC2)C(=O)N1c1cccc(Cl)c1`: the manual score was 0. For `CCOC(=O)Cc1csc(NC(=S)NC(=O)c2ccc(C)cc2)n1`, the manual score is 1 (active). Regarding `Cc1ccccc1Nc1nc2nonc2nc1N1CCOCC1`, the manual score is 0. In the case of `Nc1c(-c2ccccc2)cnn1-c1ccc(C(=O)O)cc1`, the manual score was 0.

Consider `COC(=O)c1ccc(NS(=O)(=O)c2ccc(SC)cc2)cc1`, for which the manual score was 0. On to `CC(=O)Nc1nnc(C)s1`, for which the manual score is 0. As for `CCCc1noc2c1/C(=N\O)CC(CC(C)SCC)C2` (stereo unspecified), the figure is -1 (active); as for `Cc1ccc(NC(=O)c2cc(NC(=O)CCC(=O)O)ccc2N2CCCCC2)cc1`, 0; as for `Cc1ccc(NC(=O)COn2nnc3ccc(S(=O)(=O)N(C)C)cc32)cc1F`, 0. Regarding `CC1Cc2ccccc2N1C(=S)NC(=O)c1ccc(Cl)cc1Cl` (stereo unspecified), the manual score was 1 (active). `COC(=O)C1=NN(c2ccccc2)C2C(=O)N(c3ccccc3OC)C(=O)C12` (stereo unspecified): the manual score was 0. Regarding `O=C(Nc1cccs1)Nc1c(F)c(F)c(F)c(F)c1F`, the manual score was 1 (active). With `Cc1cccc2cc(/C=C3\N=C(c4ccccc4)OC3=O)c(N3CCOCC3)nc12`, the manual score was 3. With `O=C(Nn1c(C2CCCCC2)nc2ccccc2c1=O)c1ccc([N+](=O)[O-])cc1Cl`, the manual score was 0.

As for `Clc1ccc(CSc2ncn(-c3ccccc3)n2)cc1`, the manual score was 0. As for `Cc1ccc(N2CC(C(=O)N/N=C/c3sccc3C)CC2=O)cc1` (stereo unspecified), the figure is 0.5; as for `Cc1cccc(OCCn2c(=S)[nH]c3ccccc32)c1`, 0; as for `COC(=O)C(CC(C)C)NC(=O)c1ccc([N+](=O)[O-])c(C)c1` (stereo unspecified), 0. Consider `Cc1ccc(S(=O)(=O)N2CCN(C)CC2)cc1-c1nnc2c3ccccc3c(C)nn12`, for which the manual score is 0.

In the case of `Cc1ccc2nc(NC(=S)NC(=O)c3cccs3)sc2c1`, the manual score was 0. With `CCOC(=O)c1cc(NC(=O)SCC(=O)O)c(C)nc1C`, the manual score is 0. For the molecule `CCOP(=O)(c1ccccc1)c1nc(-c2ccccc2C)oc1N1CCCCC1` (stereo unspecified), the manual score is -1 (active).

As for `CCOc1ccc(C2=NNC(c3cccs3)=Nc3ccc(OC)cc32)cc1`, the manual score is 0. As for `COc1cc(NC(=O)c2ccc(C)cc2)c(OC)cc1NC(=O)CN1CCCCC1`, the figure is 0; as for `Fc1ccc2nc(-c3ccccc3)nc(SCc3nnc(-c4ccccc4)o3)c2c1`, 1 (active). Consider `COc1ccc(C(=O)NNC(=S)NC(=O)c2ccco2)cc1`, for which the manual score is 1 (active).

In the case of `O=C(O)c1ccccc1C(=O)Nc1ccc(-c2csc(-c3ccccc3)n2)cc1`, the manual score was 0. As to `S=c1[nH]nc(-c2ccccn2)n1/N=C/c1ccc(Br)s1`, the manual score was 1 (active). With `CC(c1ccccc1)n1c(SCC(=O)N2CC(=O)Nc3ccccc32)nc2ccccc2c1=O` (stereo unspecified) the figure was 0; with `Cc1ccc(C(=O)Nc2nc(-c3ccccc3)c(-c3ccccc3)o2)cc1`, 1 (active); with `COCCNCCOc1ccccc1-c1ccccc1`, -1 (active).

As to `Cc1sc2nc(CN3CCCC3)nc(N3CCN(S(=O)(=O)c4cccs4)CC3)c2c1C`, the manual score was -1 (active). Regarding `CC(C)Cn1c2c(c(O)c(C(=O)Nc3ncccc3O)c1=O)CCCC2`, the manual score is 0. Regarding `NS(=O)(=O)c1ccc(NC(=O)C2COc3ccccc3O2)cc1` (stereo unspecified), the manual score was 0.

With `CCc1cc2cc(C)ccc2nc1SCC(=O)N1CCN(C(=O)c2ccco2)CC1`, the manual score was 0. As to `CCOc1cccc(C(=O)NC(=S)Nc2ccccc2)c1`, the manual score was 0. As for `COc1ccc(-c2nnc(CSc3nc4ccccc4c(=O)n3C)o2)cc1OC`, the figure is -1 (active); as for `CC1=CC(C)(C)n2c(O)c(N=NC(N)=S)c3cccc1c32`, 0.

For the molecule `CCn1c(-c2ccc(-c3ccccc3)cc2)c[nH]c1=S`, the manual score was 0.

Values taken from PubChem BioAssay AID623911 (Vanderbilt High Throughput Screening Facility, 2012).
